Test [1] can be described thus: antimalarial activity against Dd2 strain (AID 2302;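 active means growth inhibition above 50% at the single 2 µM test dose, taken to imply half-maximal potency below 2 µM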;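 further: 0% = DMSO untreated growth and 100% = chloroquine plus artemisinin killed control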). The following applies: P. falciparum Dd2 in RBCs, LDH growth readout, 72 h; at 2 µM; hits give high values.
Test [2] is described as follows: HepG2 cytotoxicity, primary screen, cytotoxicity control for P. falciparum antimalarial project, cell-based, ATP luminescence (AID 2303;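 active means inhibition above 50%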;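 further: 0% = DMSO wells and 100% = digitonin-killed cells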). The following applies: HepG2 viability, 24-48 h, at 10 µM, hits give high values.
The target of test [3] is L-lactate dehydrogenase (Plasmodium falciparum (isolate CDC / Honduras)) (UniProt Q27743). The experiment in a line: PfLDH activity inhibition – cell lysate, 3D7 strain, counter-screen for P. falciparum growth inhibition project (AID 2304).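 Further: 0% = vehicle and 100% = reference inhibitor.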 The following applies: P. falciparum 3D7 crude extract, LDH APAD/NBT absorbance; at 2 µM; hits give high values. For orientation: A counterscreen serves to expose hits that act by an unwanted route or on another target.
Sequence of L-lactate dehydrogenase (Plasmodium falciparum (isolate CDC / Honduras)) (Q27743 whole entry, looked up): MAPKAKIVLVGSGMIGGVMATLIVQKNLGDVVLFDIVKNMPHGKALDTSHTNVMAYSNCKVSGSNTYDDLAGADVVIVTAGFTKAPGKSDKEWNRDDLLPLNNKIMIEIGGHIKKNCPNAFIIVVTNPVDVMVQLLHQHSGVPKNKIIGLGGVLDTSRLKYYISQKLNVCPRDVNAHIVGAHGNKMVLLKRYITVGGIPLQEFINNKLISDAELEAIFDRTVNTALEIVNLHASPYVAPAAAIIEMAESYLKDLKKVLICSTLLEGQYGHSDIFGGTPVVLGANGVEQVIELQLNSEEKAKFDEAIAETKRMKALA

Test [4] can be described thus: inhibition of 3D7 malaria parasite growth – strain 3D7 (AID 2306).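 Further: 0% = DMSO wells and 100% = chloroquine plus artemisinin control wells.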 Particulars: P. falciparum 3D7 erythrocytic growth, LDH absorbance, 72 h; at 2 µM; hits give high values.
The target in test [5] is Calcium-dependent protein kinase 1 (Plasmodium falciparum (isolate 3D7)) (UniProt P62344). The test can be described thus: PfCDPK1 kinase inhibitors, biochemical, TCAMS library (AID 1159585; cut-off not given, nearly all actives have IC50 up to about 0.98 µM;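 further: inhibitors leave more ATP so luminescence rises with inhibition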). The following applies: recombinant PfCDPK1, Kinase-Glo ATP depletion luminescence. (In general: In Kinase-Glo more light means more ATP remaining.)
Sequence of Calcium-dependent protein kinase 1 (Plasmodium falciparum (isolate 3D7)) (P62344 whole entry, looked up): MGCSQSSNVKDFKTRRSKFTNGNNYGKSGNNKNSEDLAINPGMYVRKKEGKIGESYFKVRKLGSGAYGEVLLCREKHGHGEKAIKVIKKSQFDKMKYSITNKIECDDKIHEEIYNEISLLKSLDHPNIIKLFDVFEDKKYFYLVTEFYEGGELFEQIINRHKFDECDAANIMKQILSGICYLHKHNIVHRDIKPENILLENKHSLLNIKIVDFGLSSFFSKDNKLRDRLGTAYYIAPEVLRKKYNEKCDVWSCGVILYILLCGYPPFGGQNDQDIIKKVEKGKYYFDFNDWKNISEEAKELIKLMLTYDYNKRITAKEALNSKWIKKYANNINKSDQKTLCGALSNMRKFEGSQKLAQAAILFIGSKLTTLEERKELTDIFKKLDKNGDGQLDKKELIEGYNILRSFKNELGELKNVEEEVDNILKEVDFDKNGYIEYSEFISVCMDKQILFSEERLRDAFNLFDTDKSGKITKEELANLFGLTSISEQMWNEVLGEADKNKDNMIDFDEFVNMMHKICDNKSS
Test [6] deals with Plasmodium falciparum protein kinase 6 (PK6, PF3D7_1337100) (UniProt Q8IDW1). The experiment in a line: PfPK6 kinase inhibitors, biochemical, TCAMS library (AID 1159586). The following applies: recombinant PfPK6, Kinase-Glo ATP depletion luminescence.
Sequence of Plasmodium falciparum protein kinase 6 (PK6, PF3D7_1337100) (Q8IDW1 1-305): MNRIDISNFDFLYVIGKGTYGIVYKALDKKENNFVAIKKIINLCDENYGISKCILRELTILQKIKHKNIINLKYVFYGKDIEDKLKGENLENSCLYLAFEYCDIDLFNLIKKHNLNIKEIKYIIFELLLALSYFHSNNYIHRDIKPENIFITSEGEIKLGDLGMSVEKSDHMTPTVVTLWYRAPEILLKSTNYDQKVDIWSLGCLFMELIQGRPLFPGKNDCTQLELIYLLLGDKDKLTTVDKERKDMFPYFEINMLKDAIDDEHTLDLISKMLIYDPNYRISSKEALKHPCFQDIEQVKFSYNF
Test [7] deals with Protein kinase 7 (PK7), Plasmodium falciparum 3D7 (PF3D7_0213400) (UniProt Q7YTF7). The experiment in a line: inhibition of Plasmodium PK7 catalytic activity – biochemical, TCAMS antimalarial set, Kinase-Glo luminescence (AID 1159587). Particulars: recombinant PfPK7, Kinase-Glo ATP depletion luminescence.
Sequence of Protein kinase 7 (PK7), Plasmodium falciparum 3D7 (PF3D7_0213400) (Q7YTF7 1-343): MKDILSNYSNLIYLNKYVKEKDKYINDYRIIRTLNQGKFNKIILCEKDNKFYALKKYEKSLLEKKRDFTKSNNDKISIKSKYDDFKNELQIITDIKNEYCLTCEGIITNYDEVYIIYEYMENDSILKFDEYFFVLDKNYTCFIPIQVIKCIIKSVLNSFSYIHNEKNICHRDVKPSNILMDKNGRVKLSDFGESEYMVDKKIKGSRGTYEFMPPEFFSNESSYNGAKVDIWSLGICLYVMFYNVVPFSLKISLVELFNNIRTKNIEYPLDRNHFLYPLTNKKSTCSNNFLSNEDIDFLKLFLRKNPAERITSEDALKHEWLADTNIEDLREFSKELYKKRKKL
Test [8] deals with Calcium-dependent protein kinase 4 (Plasmodium falciparum (isolate 3D7)) (UniProt Q8IBS5). The experiment in a line: PfCDPK4 kinase inhibitors, biochemical, TCAMS library (AID 1159588; cut-off not given, nearly all actives have IC50 up to about 0.91 µM). Particulars: recombinant PfCDPK4, Kinase-Glo ATP depletion luminescence.
Sequence of Calcium-dependent protein kinase 4 (Plasmodium falciparum (isolate 3D7)) (Q8IBS5 whole entry, looked up): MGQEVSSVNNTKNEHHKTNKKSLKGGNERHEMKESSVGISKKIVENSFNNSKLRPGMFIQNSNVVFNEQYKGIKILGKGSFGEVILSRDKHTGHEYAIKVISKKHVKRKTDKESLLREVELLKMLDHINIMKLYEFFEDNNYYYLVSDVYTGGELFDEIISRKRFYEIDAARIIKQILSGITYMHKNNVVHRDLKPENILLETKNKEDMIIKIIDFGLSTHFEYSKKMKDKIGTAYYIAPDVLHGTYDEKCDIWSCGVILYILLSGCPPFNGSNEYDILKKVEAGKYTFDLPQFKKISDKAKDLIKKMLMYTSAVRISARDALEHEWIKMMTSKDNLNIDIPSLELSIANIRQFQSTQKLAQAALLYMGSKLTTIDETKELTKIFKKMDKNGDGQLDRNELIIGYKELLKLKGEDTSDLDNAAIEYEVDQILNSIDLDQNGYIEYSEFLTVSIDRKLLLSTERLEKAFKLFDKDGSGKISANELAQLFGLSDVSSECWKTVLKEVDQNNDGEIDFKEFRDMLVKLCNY

For orientation: inhibition means the drop in the measured response relative to a control, in per cent.

Values without a mark were called inactive. For some of these results: Entries with a potency or affinity are not part of this list. Activity calls are given as the source filed them. Unless noted, how the calls were made is not given here.

As for `CCc1ccnc2c(N3CCCC3=O)cc(C(=O)N[C@@H](Cc3ccccc3)[C@H](O)CNC3CCOCC3)cc12`, the growth inhibition in test [1] is 98% (active); in test [4], 99% (active). The values for the inhibition in test [2] and in test [3] were 2% and 4%, respectively. Also, the outcome in test [5], in test [6], in test [7] and in test [8] was inactive.
As to `O=C(Nc1ccc(N2CCCN(Cc3cccc(F)c3)CC2)cc1)c1ccc(F)cc1`, the growth inhibition in test [1] was 95% (active); in test [4], 96% (active). Further, the inhibition in test [2] is 0%; in test [3], 3%. Also, the result in test [5], in test [6], in test [7] and in test [8] was inactive.
For `CC(C)NCc1ccc(-c2ccc(CN3CCCC(c4ccccc4)C3)cc2)c(C(=O)NC2Cc3ccccc3C2)c1` (stereo not given), the growth inhibition was 64% (active) in test [1] and 96% (active) in test [4]. In addition, the values for the inhibition in test [2] and in test [3] were 41% and 3%, respectively. Further, the result in test [5], in test [6], in test [7] and in test [8] was inactive.
On to `CC(C)(C)c1cc(NC(=O)c2ccc(Cl)c([N+](=O)[O-])c2)cc(C(C)(C)C)c1`, for which the growth inhibition was 7% in test [1] and 93% (active) in test [4]. For the same compound, the values for the inhibition in test [2] and in test [3] were -4% and 4%, respectively. Besides, the outcome in test [5], in test [6], in test [7] and in test [8] was inactive.
Consider `Cc1cc(-c2nc3cncc(-c4cccc(CN5CCCC5Cc5cccnc5)c4)c3n2C)nn1C` (stereo not given), for which the growth inhibition was 73% (active) in test [1] and 83% (active) in test [4]. Moreover, the results for the inhibition in test [2] and in test [3] were -7% and -1%, respectively. Also, the result in test [5], in test [6], in test [7] and in test [8] was inactive.
With `CCCc1cccc(C)c1OCCCON1C(N)=NC(N)=NC1(C)C`, the growth inhibition in test [1] was 96% (active); in test [4], 95% (active). Besides, the inhibition in test [2] was 57% (active); in test [3] it was -2%. Besides, the outcome in test [5], in test [6], in test [7] and in test [8] was inactive.
For the compound `COc1cc(CNCCCCCCNCc2cc(OC)cc3ccccc23)c2ccccc2c1`, the growth inhibition in test [1] was 94% (active); in test [4] it was 100% (active). In addition, the inhibition in test [2] was 57% (active); in test [3] it was -5%. Moreover, the result in test [5], in test [6], in test [7] and in test [8] was inactive.
On to `CCC(C)(C)C1CCc2[nH]c3ccccc3c(=O)c2C1` (stereo not given), for which the growth inhibition in test [1] is 96% (active); in test [4] it was 97% (active). Moreover, the values for the inhibition in test [2] and in test [3] were 16% and -4%, respectively. In addition, the outcome in test [5], in test [6], in test [7] and in test [8] was inactive.
On to `COc1ccc2ncc(F)c(CCN3[C@@H]4CC[C@H]3CC(NCc3ccc5c(c3)OCCO5)C4)c2n1` (stereo not given in full), for which the figures for the growth inhibition in test [1] and in test [4] were 35% and 102% (active), respectively. The inhibition in test [2] was 27%; in test [3], -5%. The outcome in test [5], in test [6], in test [7] and in test [8] was inactive.
In the case of `c1cncc(-c2cccc(CNc3nccc(Nc4ccc(OCCN5CCOCC5)cc4)n3)c2)c1`, the growth inhibition in test [1] is 27%; in test [4] it was 93% (active). For the same compound, the inhibition is 1% in test [2] and -2% in test [3]. In addition, the result in test [5], in test [6], in test [7] and in test [8] was inactive.
In the case of `COc1ccc2nccc([C@@H](O)CN3CCC(NCc4cc5ccccc5[nH]4)CC3)c2c1`, the growth inhibition in test [1] was 41%; in test [4] it was 92% (active). Also, the inhibition is 75% (active) in test [2] and 4% in test [3]. Further, the result in test [5], in test [6], in test [7] and in test [8] was inactive.
As for `CN(C)c1ccc(C=C2SC(=Nc3ccccc3)N(c3ccccc3)C2=O)cc1[N+](=O)[O-]`, the growth inhibition was 82% (active) in test [1] and 96% (active) in test [4]. Besides, the inhibition in test [2] is 9%; in test [3], 7%. Also, the result in test [5], in test [6], in test [7] and in test [8] was inactive.
In the case of `CCNc1cc(C(=O)N[C@@H](Cc2ccccc2)[C@H](O)CNCCc2cc(OC)cc(OC)c2)cc(N2CCCCS2(=O)=O)c1`, the growth inhibition was 28% in test [1] and 89% (active) in test [4]. Besides, the inhibition in test [2] is 3%; in test [3], 0%. In addition, the outcome in test [5], in test [6], in test [7] and in test [8] was inactive.
`CC(=O)Nc1cccc(C(=O)Nc2cccc(-c3ccc(-c4nc5c(C)cccc5[nH]4)cc3)c2)c1`: the growth inhibition in test [1] is 12%; in test [4], 95% (active). Further, the inhibition is 29% in test [2] and -1% in test [3]. Besides, the outcome in test [5], in test [6], in test [7] and in test [8] was inactive.
As for `COc1ccc(C(=O)CCC(=O)N(Cc2ccc(-c3ccc(CNCCc4ccccc4)cn3)cc2)C(C)CN(C)C)cc1F` (stereo not given), the growth inhibition in test [1] is 57% (active); in test [4] it was 98% (active). Moreover, the inhibition in test [2] was 20%; in test [3], -4%. Moreover, the outcome in test [5], in test [6], in test [7] and in test [8] was inactive.
Turning to `Nc1nc2c(c(=O)[nH]1)CN(S(=O)(=O)c1ccc(C(=O)N[C@@H](CCC(=O)O)C(=O)O)cc1)CC2`, the results for the growth inhibition in test [1] and in test [4] were 96% (active) and 95% (active), respectively. The inhibition is 49% in test [2] and 6% in test [3]. Besides, the result in test [5], in test [6], in test [7] and in test [8] was inactive.
For `CC(C)c1ccc(OCCCON2C(N)=NC(N)=NC2(C)C)cc1`, the growth inhibition in test [1] was 97% (active); in test [4], 93% (active). Further, the inhibition in test [2] is 69% (active); in test [3], 0%. In addition, the outcome in test [5], in test [6], in test [7] and in test [8] was inactive.
Take `CCOc1c(Br)cc(Cl)cc1CNCCCNc1nc2ccccc2[nH]1`: the growth inhibition in test [1] was 3%; in test [4], 98% (active). In addition, the inhibition in test [2] was 27%; in test [3] it was -2%. Besides, the result in test [5], in test [6], in test [7] and in test [8] was inactive.
As to `COc1ccc2nccc([C@H](O)CN3CCC(NCc4ccc5c(c4C)OCCO5)CC3)c2n1`, the growth inhibition is 6% in test [1] and 94% (active) in test [4]. The inhibition was 26% in test [2] and 4% in test [3]. The result in test [5], in test [6], in test [7] and in test [8] was inactive.
As for `O=C(Nc1cc(Cl)ccc1-n1cncn1)C1(c2ccccc2)CC1`, the growth inhibition is 91% (active) in test [1] and 98% (active) in test [4]. In addition, the inhibition in test [2] is 3%; in test [3], -2%. In addition, the outcome in test [5], in test [6], in test [7] and in test [8] was inactive.

The values above are taken from PubChem BioAssay.
